{
  "source": "the supplement of paper PMC8728848",
  "binders": {"B1": {"name": "PX14375C-bth-509-28-509 (Bacteroides thetaiotaomicron) (protein)", "chain": "RSPQGQFTEDDNPNALVNGKIYNVYTMMRSFDITAGTPAIAIHYLRSEDSEKGSIPSDGSDVAEMYDDFLYTPTNGLLGSYWGKNYAIIYQCNDILDAIAEKETAGQTETEDIINKGEASFFRAYCYFNLVRAFGEVPLVTYKINDASEANIPKTTADKIYEQIDTDLKTAEESLPETWSTEYTGRLTWGAARSLHARTYMMRSDWDNMYKASTDVINKGLYNLKTPYNEIFTDDGENSGGSIFELQCTATAALPQSDVIGSQFCEVQGVRGAGQWDLGWGWHMATQLMADAYETGDPRKNATLLYFRKTDDEPITPENTNEPYGESPISPAMGAYFNKKAYTDPALRKEYTNKGFWVNIRLIRYSDVVLMAAEAANEKNIPGEAVDYLEMVRARARGTNTNILPKITTNDQGELREAIRHERRVELGLEPDRFYDLVRWGIASEVLHAAGKVNYQDKNALLPLPQSEIDKSKGVLVQNPDY"}},
  "assay_in_all_cases": "glycan array binding signal (z-score within array); higher = stronger binding",
  "details_in_all_cases": "glycan notation: IUPAC condensed, linker removed",
  "key": {"[1]": {"molecular_target": "Fuc(a1-2)Gal(b1-3)[Fuc(a1-4)]GlcNAc", "summary_of_the_method": "(§1)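 The binding signal is a Z-score computed within each array. Data were drawn from 3228 arrays in the Consortium for Functional Glycomics database, restricted to those with a known protein sequence. Scores were averaged over arrays of the same protein sequence at different concentrations or buffers, and over linkers, and negative values can be taken as non-binding.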"}, "Fuc(a1-2)[Gal(a1-3)]Gal": {"molecular_target": "Fuc(a1-2)[Gal(a1-3)]Gal", "summary_of_the_method": "as §1"}, "[2]": {"molecular_target": "Fuc(a1-2)[Gal(a1-3)]Gal(b1-4)Glc", "summary_of_the_method": "as §1"}, "[3]": {"molecular_target": "Fuc(a1-2)[GalNAc(a1-3)]Gal(b1-3)GalNAc(a1-3)[Fuc(a1-2)]Gal(b1-4)GlcNAc", "summary_of_the_method": "as §1"}, "[4]": {"molecular_target": "Fuc(a1-2)[GalNAc(a1-3)]Gal(b1-3)GalNAc(b1-3)Gal(a1-4)Gal(b1-4)Glc", "summary_of_the_method": "as §1"}, "[5]": {"molecular_target": "Fuc(a1-2)[GalNAc(a1-3)]Gal(b1-3)GlcNAc(b1-2)Man(a1-3)[Fuc(a1-2)[GalNAc(a1-3)]Gal(b1-3)GlcNAc(b1-2)Man(a1-6)]Man(b1-4)GlcNAc(b1-4)[Fuc(a1-6)]GlcNAc", "summary_of_the_method": "as §1"}, "[6]": {"molecular_target": "Fuc(a1-2)[GalNAc(a1-3)]Gal(b1-4)GlcNAc(b1-6)GalNAc", "summary_of_the_method": "as §1"}, "Gal(a1-3)Gal(b1-3)GlcNAc": {"molecular_target": "Gal(a1-3)Gal(b1-3)GlcNAc", "summary_of_the_method": "as §1"}, "Gal(a1-3)Gal(b1-4)Glc": {"molecular_target": "Gal(a1-3)Gal(b1-4)Glc", "summary_of_the_method": "as §1"}, "[7]": {"molecular_target": "Gal(a1-3)Gal(b1-4)GlcNAc(b1-2)Man(a1-3)[Gal(a1-3)Gal(b1-4)GlcNAc(b1-2)Man(a1-6)]Man(b1-4)GlcNAc(b1-4)GlcNAc", "summary_of_the_method": "as §1"}, "[8]": {"molecular_target": "Gal(a1-3)Gal(b1-4)[Fuc(a1-3)]GlcNAc(b1-2)Man(a1-3)[Gal(a1-3)Gal(b1-4)[Fuc(a1-3)]GlcNAc(b1-2)Man(a1-6)]Man(b1-4)GlcNAc(b1-4)GlcNAc", "summary_of_the_method": "as §1"}, "Gal(a1-3)GalNAc": {"molecular_target": "Gal(a1-3)GalNAc", "summary_of_the_method": "as §1"}, "[9]": {"molecular_target": "Gal(a1-3)[Gal(a1-4)]Gal(b1-4)GlcNAc", "summary_of_the_method": "as §1"}, "[10]": {"molecular_target": "Gal(a1-4)Gal(b1-4)GlcNAc(b1-2)Man(a1-3)[Gal(a1-4)Gal(b1-4)GlcNAc(b1-2)Man(a1-6)]Man(b1-4)GlcNAc(b1-4)GlcNAc", "summary_of_the_method": "as §1"}, "[11]": {"molecular_target": "Gal(a1-4)Gal(b1-4)GlcNAc(b1-3)Gal(b1-4)Glc", "summary_of_the_method": "as §1"}, "Gal(b1-3)Gal(b1-4)GlcNAc": {"molecular_target": "Gal(b1-3)Gal(b1-4)GlcNAc", "summary_of_the_method": "as §1"}, "Gal(b1-3)GlcNAc": {"molecular_target": "Gal(b1-3)GlcNAc", "summary_of_the_method": "as §1"}, "[12]": {"molecular_target": "Gal(b1-3)GlcNAc(b1-3)Gal(b1-4)GlcNAc", "summary_of_the_method": "as §1"}, "[13]": {"molecular_target": "Gal(b1-3)GlcNAc(b1-3)Gal(b1-4)[Fuc(a1-3)]GlcNAc(b1-6)[Gal(b1-3)GlcNAc(b1-3)]Gal(b1-4)Glc", "summary_of_the_method": "as §1"}, "[14]": {"molecular_target": "Gal(b1-3)[Fuc(a1-4)]GlcNAc(b1-2)Man(a1-3)[Gal(b1-3)[Fuc(a1-4)]GlcNAc(b1-2)Man(a1-6)]Man(b1-4)GlcNAc(b1-4)[Fuc(a1-6)]GlcNAc", "summary_of_the_method": "as §1"}, "Gal(b1-4)Glc6S": {"molecular_target": "Gal(b1-4)Glc6S", "summary_of_the_method": "as §1"}, "[15]": {"molecular_target": "Gal(b1-4)GlcNAc(a1-6)Gal(b1-4)GlcNAc", "summary_of_the_method": "as §1"}, "[16]": {"molecular_target": "Gal(b1-4)GlcNAc(b1-2)Man(a1-3)[Gal(b1-4)GlcNAc(b1-2)Man(a1-6)]Man(b1-4)GlcNAc(b1-4)GlcNAc", "summary_of_the_method": "as §1"}, "[17]": {"molecular_target": "Gal(b1-4)GlcNAc(b1-2)[Gal(b1-4)GlcNAc(b1-4)]Man(a1-3)[Gal(b1-4)GlcNAc(b1-2)[Gal(b1-4)GlcNAc(b1-6)]Man(a1-6)]Man(b1-4)GlcNAc(b1-4)GlcNAc", "summary_of_the_method": "as §1"}, "[18]": {"molecular_target": "Gal(b1-4)GlcNAc(b1-3)Gal(b1-3)GalNAc", "summary_of_the_method": "as §1"}, "[19]": {"molecular_target": "Gal(b1-4)GlcNAc(b1-3)Gal(b1-4)GlcNAc(b1-2)Man(a1-3)[Gal(b1-4)GlcNAc(b1-3)Gal(b1-4)GlcNAc(b1-2)Man(a1-6)]Man(b1-4)GlcNAc(b1-4)GlcNAc", "summary_of_the_method": "as §1"}, "[20]": {"molecular_target": "Gal(b1-4)GlcNAc(b1-3)Gal(b1-4)GlcNAc(b1-2)[Gal(b1-4)GlcNAc(b1-3)Gal(b1-4)GlcNAc(b1-6)]Man(a1-6)[Gal(b1-4)GlcNAc(b1-3)Gal(b1-4)GlcNAc(b1-2)Man(a1-3)]Man(b1-4)GlcNAc(b1-4)[Fuc(a1-6)]GlcNAc", "summary_of_the_method": "as §1"}},
  "note": "This is one part of a sample in which the strongest signals are shown more often than they occur.",
  "data": [
    {"binder": "B1", "values": [
      {"measurement": "glycan array binding signal (z-score)", "setting": "[1]", "result": -0.397},
      {"measurement": "glycan array binding signal (z-score)", "setting": "Fuc(a1-2)[Gal(a1-3)]Gal", "result": -0.193},
      {"measurement": "glycan array binding signal (z-score)", "setting": "[2]", "result": 0.04},
      {"measurement": "glycan array binding signal (z-score)", "setting": "[3]", "result": -0.112},
      {"measurement": "glycan array binding signal (z-score)", "setting": "[4]", "result": -0.355},
      {"measurement": "glycan array binding signal (z-score)", "setting": "[5]", "result": -0.19},
      {"measurement": "glycan array binding signal (z-score)", "setting": "[6]", "result": 3.04},
      {"measurement": "glycan array binding signal (z-score)", "setting": "Gal(a1-3)Gal(b1-3)GlcNAc", "result": -0.256},
      {"measurement": "glycan array binding signal (z-score)", "setting": "Gal(a1-3)Gal(b1-4)Glc", "result": -0.196},
      {"measurement": "glycan array binding signal (z-score)", "setting": "[7]", "result": 0.762},
      {"measurement": "glycan array binding signal (z-score)", "setting": "[8]", "result": 1.41},
      {"measurement": "glycan array binding signal (z-score)", "setting": "Gal(a1-3)GalNAc", "result": -0.254},
      {"measurement": "glycan array binding signal (z-score)", "setting": "[9]", "result": 2.55},
      {"measurement": "glycan array binding signal (z-score)", "setting": "[10]", "result": -0.374},
      {"measurement": "glycan array binding signal (z-score)", "setting": "[11]", "result": -0.341},
      {"measurement": "glycan array binding signal (z-score)", "setting": "Gal(b1-3)Gal(b1-4)GlcNAc", "result": -0.316},
      {"measurement": "glycan array binding signal (z-score)", "setting": "Gal(b1-3)GlcNAc", "result": -0.186},
      {"measurement": "glycan array binding signal (z-score)", "setting": "[12]", "result": -0.144},
      {"measurement": "glycan array binding signal (z-score)", "setting": "[13]", "result": -0.581},
      {"measurement": "glycan array binding signal (z-score)", "setting": "[14]", "result": 0.351},
      {"measurement": "glycan array binding signal (z-score)", "setting": "Gal(b1-4)Glc6S", "result": 0.533},
      {"measurement": "glycan array binding signal (z-score)", "setting": "[15]", "result": -0.071},
      {"measurement": "glycan array binding signal (z-score)", "setting": "[16]", "result": 6.16},
      {"measurement": "glycan array binding signal (z-score)", "setting": "[17]", "result": 1.28},
      {"measurement": "glycan array binding signal (z-score)", "setting": "[18]", "result": -0.287},
      {"measurement": "glycan array binding signal (z-score)", "setting": "[19]", "result": 4.35},
      {"measurement": "glycan array binding signal (z-score)", "setting": "[20]", "result": 12.3}
    ]}
  ]
}
